Compound activity as filed in PubChem BioAssay.
ST2 IL33 inh – inhibitors of human ST2 (IL1RL1) binding to IL-33, primary screen, biochemical, AlphaLISA | inhibition, % for hits at 17 µM | actives 2.3% (n = 78,000) | AID 1259354, 2018 | AlphaLISA ST2-Fc/biotin-IL-33 interaction, 1 h | Interleukin-1 receptor-like 1 (Homo sapiens), Q01638; in the data active = inhibition above about 30%
Target sequence (Q01638 whole entry, looked up): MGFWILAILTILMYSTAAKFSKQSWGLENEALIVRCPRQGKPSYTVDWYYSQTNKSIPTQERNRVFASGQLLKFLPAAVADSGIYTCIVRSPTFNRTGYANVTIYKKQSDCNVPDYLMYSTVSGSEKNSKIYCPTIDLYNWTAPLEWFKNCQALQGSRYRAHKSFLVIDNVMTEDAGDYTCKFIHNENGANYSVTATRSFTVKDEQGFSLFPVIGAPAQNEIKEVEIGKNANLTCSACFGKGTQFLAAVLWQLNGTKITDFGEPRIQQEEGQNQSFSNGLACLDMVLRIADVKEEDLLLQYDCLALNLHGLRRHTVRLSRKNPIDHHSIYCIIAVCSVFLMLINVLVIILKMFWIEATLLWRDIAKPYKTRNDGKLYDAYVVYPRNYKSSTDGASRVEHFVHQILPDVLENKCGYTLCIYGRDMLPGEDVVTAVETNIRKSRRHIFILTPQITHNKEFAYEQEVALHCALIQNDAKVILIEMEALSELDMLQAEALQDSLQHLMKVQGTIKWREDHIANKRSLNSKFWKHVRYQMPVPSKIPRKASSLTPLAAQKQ
A number is an active result. This is one part of a sample in which hits are shown more often than they occur.

CC1(C)[C@H]2CC[C@]1(C)C(=O)N(c1nc3c(s1)CCCC3)C2=O was read as ST2 IL33 inh inactive.
CC(C)Cn1nc(C(=O)N2CCOCC2)c2c1CCC(NCc1ccc(F)cc1)C2 (stereo not drawn) was read as ST2 IL33 inh inactive.
`O=c1c2c(nc(SCc3ccc(F)cc3)n1-c1ccc(F)cc1)CCS2` gave ST2 IL33 inh inactive.
Screening NC(=O)c1ccccc1NC(=O)CCC1CCCCC1 returned ST2 IL33 inh inactive.
Screening Nc1nc2n(n1)C(c1c(F)cccc1Cl)CC(c1ccccc1)N2 (stereo not drawn) returned ST2 IL33 inh inactive.
`CC1=C(C(=O)Nc2ccc(C)cn2)C(c2cccnc2)C2=C(CC(C)(C)CC2=O)N1` (stereo not drawn) gave ST2 IL33 inh inactive.
For CCc1ccc(C2CC(c3ccc(C)cc3)n3ncnc3N2)cc1 (stereo not drawn) the results were ST2 IL33 inh inactive.
Cc1ccc(Cl)cc1Nc1nnc(C)c(=O)[nH]1 was read as ST2 IL33 inh inactive.
CCOc1ccc(Br)cc1/C=C(\C#N)c1nc2ccccc2[nH]1 was read as ST2 IL33 inh inactive.
`CC(O)c1nc2ccccc2n1CCCOc1ccccc1` (stereo not drawn) gave ST2 IL33 inh inactive.
Screening O=c1cc(-c2ccc(O)cc2)oc2c(C3OCC(O)C(O)C3O)c(O)c(C3OCC(O)C(O)C3O)c(O)c12 (stereo not drawn) returned ST2 IL33 inh inactive.
Cc1ccc(S(=O)(=O)N2CCSC2c2ccc(Br)cc2)cc1 (stereo not drawn) was read as ST2 IL33 inh 70%.
`COc1ccc(CCN(Cc2ccccn2)S(=O)(=O)c2ccc(C(C)(C)C)cc2)cc1OC` gave ST2 IL33 inh inactive.
Screening Cc1[nH]c2ccccc2c1SCCNC(=O)COc1ccccc1 returned ST2 IL33 inh inactive.
For O=C(NCCc1cnccn1)c1cn(Cc2ccccc2Cl)nn1 the results were ST2 IL33 inh inactive.
`CN(C(=O)C1CC1)C(Cc1ccc(F)cc1F)C1CCN(C(=O)/C=C/c2cccs2)CC1` (stereo not drawn) gave ST2 IL33 inh inactive.
Fc1cccc(Cc2noc(CN3CCCN(C4CCCCC4)CC3)n2)c1 was read as ST2 IL33 inh inactive.
For CN(C)c1ccc(Nc2cccc3nccnc23)cc1 the results were ST2 IL33 inh 84%.
Screening CCC(C)n1c(=N)c(C#N)cc2c(=O)n3ccccc3nc21 (stereo not drawn) returned ST2 IL33 inh 39.0%.
CC1=N/C(=C\c2ccc(OC(F)F)cc2)C(=O)O1 was read as ST2 IL33 inh inactive.
For COc1cc(OC)c(C2SCCN2S(=O)(=O)c2cccc(C)c2)cc1OC (stereo not drawn) the results were ST2 IL33 inh inactive.
For COc1ccccc1C1C(C#N)=C(N)SC(N)=C1C#N the results were ST2 IL33 inh inactive.
`CC(=O)c1cccc(NC(=O)C2CCN(S(=O)(=O)c3ccc(Cl)cc3)CC2)c1` gave ST2 IL33 inh inactive.
Fc1cccc(-c2nnc3n2N=C(c2cccc(Br)c2)CS3)c1 was read as ST2 IL33 inh inactive.
`COc1ccc(C(=O)ON=C2C(C)=CC(=O)C=C2C)cc1` gave ST2 IL33 inh 52%.
`O=C1S/C(=C\c2c(NCC3CCCO3)nc3ccccn3c2=O)C(=O)N1Cc1ccccc1` (stereo not drawn) gave ST2 IL33 inh inactive.
For O=C(O)CN1C(=O)c2ccc(Br)cc2C1=O the results were ST2 IL33 inh inactive.
Screening CCSC1=N/C(=C\c2c(OC)cc(OC)cc2OC)C(=O)S1 returned ST2 IL33 inh 38%.
Screening O=C1c2ccccc2NC(c2ccc(Br)cc2)N1Cc1ccccc1 (stereo not drawn) returned ST2 IL33 inh inactive.
Screening COc1ccc(/C=C/CN2CCCN(C(=O)C3CCC3)CC2)cc1 returned ST2 IL33 inh inactive.
For CCOc1cc(C2C(C#N)=C(N)OC3=C2C(=O)CC(C)(C)C3)ccc1O (stereo not drawn) the results were ST2 IL33 inh inactive.
`O=C(Cn1c2ccccc2c(=O)c2ccccc21)Nc1ccccc1Br` gave ST2 IL33 inh inactive.
For O=[N+]([O-])c1cccc(C=Nc2cccc3ncccc23)c1O the results were ST2 IL33 inh inactive.
For COc1cc(/C=C2/SC(=O)NC2=O)ccc1O the results were ST2 IL33 inh inactive.
Cc1ccc2c(c1)c1c(n2CCN2C(=O)c3ccccc3C2=O)C(=O)CCC1 was read as ST2 IL33 inh inactive.
For COc1ccc(OC)c(Nc2cc(C)nc3c(C)c(C)ccc23)c1 the results were ST2 IL33 inh 37%.
For CCC1CN(Cc2cnc(CC3CCCC3)[nH]2)CCN1C(C)C (stereo not drawn) the results were ST2 IL33 inh inactive.
Screening O=C1Nc2cc(C(=O)N3CCOCC3)ccc2N2CCCCC12 (stereo not drawn) returned ST2 IL33 inh inactive.
Screening O=C(NC[C@H]1O[C@@H](CO)[C@@H](O)[C@H]1N1CCc2ccccc2C1)c1cccc(F)c1 returned ST2 IL33 inh inactive.
